HCV inh: HCV inhibition; Huh7.5.1 HCVcc-Cre infection, luciferase reporter, 44 h; Potency, µM (doses to about 41.8 µM), actives largely listed as inhibitors; 340,000 compounds, 3.4% hits; AID 651820
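Luciferase read-out (15 sec integration) after a 15 min room-temperature substrate step quantifies HCVcc-Cre infection. Cells, 1,000 per well, had compound added 4 h post-plating, then virus at ~0.5 moi, and were cultured 44 h.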
Pf growth 48h: inhibits P. falciparum growth in the first generation, 48 h | P. falciparum luciferase growth in erythrocytes, 48 h | Potency, µM (top dose mostly 28.7 µM), most hits filed as inhibitors | 310,000 compounds, 5.9% hits
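Luminescence readout; reporter = integrated firefly luciferase in P. falciparum. RBC culture at 2% hematocrit, 0.1% parasitemia final, 37 C/5% CO2; decreased signal taken as growth inhibition.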
Pf growth 96h: P. falciparum growth inhibition at 96 hour, primary screen for plastid delayed-death inhibitors; P. falciparum luciferase reporter growth, 96 h; 320,000 compounds, 6.9% hits; Potency, µM (highest dose often 28.7 µM), actives largely listed as inhibitors; AID 504834
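Parasite growth measured via integrated firefly luciferase reporter in P. falciparum. Infected erythrocytes at 2% hematocrit, 0.05% parasitemia final were treated 96 hours at 37 C under 5% CO2, and luminescence was read.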
HCMV antiviral: human cytomegalovirus inhibition | HFF cells, HCMV-luciferase reporter, 72 h; active compounds read low | activity change, negative = inhibition, % at 57.5 µM | 410,000 compounds, 4.5% hits; in the data active = activity change below about -60%; inconclusive = no clear call, values can overlap the other calls; inactive = above about -39%
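Luciferase read-out from HCMV-luciferase-infected HFFs (MOI 1 PFU/cell) 72 h post infection at 37C; compounds added after 16 h cell attachment; activity normalized between buffer-only basal and Salinomycin (10uM) inhibitor controls.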
MARV entry inh: Marburg virus entry inhibition. AID 540276. 300,000 compounds, 1.8% hits. Potency, µM (titrated, usually from 37.8 µM), most hits filed as inhibitors. Marburg virus pseudotyped entry inhibition, cell reporter; calls by dose curve; tested in HEK293 cells
LASV entry inh: blocks Lassa virus binding to or entry into cells. Lassa virus pseudotype entry inhibition, cell reporter. Potency, µM (highest dose often 37.9 µM), hits mostly inhibitors. 300,000 compounds, 1.2% hits. AID 540256; calls by dose curve; tested in HEK293 cells; also: nearly all actives have a fitted effect of over 50% in size
Numbers stand for hits; i = inactive; ? = inconclusive; nt = no result given; ! = repeats disagree. Shown are actives, neighbours in structure and some others; about 14% of the full set was active somewhere. Unless noted, calls follow the shape of the dose curve; as a rule, active = well fitted inhibition curve with a large enough effect; inconclusive = small, poorly fitted or top-dose-only effect, or another doubt; inactive = no such curve, though single readings can be large or run the other way.

SMILES	HCV inh	Pf growth 48h	Pf growth 96h	HCMV antiviral	MARV entry inh	LASV entry inh
COc1ccc(N2CCN(c3ncnc4onc(-c5ccc(F)cc5)c34)CC2)cc1	nt	nt	nt	i	nt	i
CC(=O)Nc1ccc2nc(NC(=O)c3ccco3)sc2c1	i	i	?	i	nt	nt
O=C(N/N=C/c1cc2c(cc1Br)OCO2)c1ccccn1	i	i	i	i	i	i
O=C(c1ccc(F)cc1F)N1CCCC(c2nc(-c3cccs3)no2)C1 (stereo not drawn)	i	i	i	?	i	?
CC(=O)N1CCN(c2ccc([N+](=O)[O-])cc2)CC1	i	?	i	i	i	i
CCCc1nc(SC)ncc1C(=O)N1CCN(c2ccc(Cl)cc2)CC1	nt	nt	nt	i	nt	i
O=S(=O)(c1ccc(Oc2ccc(Br)cc2)cc1)N1CCOCC1	?	i	nt	-72.7	?	?
Nc1c(-c2cccc(Cl)c2)cnn1-c1cccc(C(F)(F)F)c1	?	i	i	i	i	i
Brc1ccc2[nH]c3c(N4CCc5ccccc5C4)ncnc3c2c1	3.5µM	1.7µM	nt	nt	?	i
CCC(C)(C)NC(=O)C(c1cccn1C)N(C(=O)Cn1nnc2ccccc21)c1ccc(OC)cc1OC (stereo not drawn)	i	8.28µM	i	i	i	i
CN(CC(=O)Nc1ccc(Cl)c(C(F)(F)F)c1)C(=O)C1CCN(C(=O)c2ccc(Cl)cc2)CC1	11µM	nt	nt	i	nt	nt
CCOC(=O)c1c(NC(=O)C2c3ccccc3Oc3ccccc32)sc(C(=O)N(CC)CC)c1C	7.08µM	1.47µM	0.928µM	nt	12.6µM	?
COc1ccc(Cc2nnc(SC(C)C(=O)Nc3ccc(C(N)=O)cc3)o2)cc1 (stereo not drawn)	i	i	i	i	i	i
CC(C)=CCCC(C)=CCN1C(=O)[C@@]2(CC(C)=CC[C@@H](C)O2)c2c(Br)cccc21	nt	nt	nt	nt	i	nt
COC(=O)c1ccccc1NC(=O)CN1CCN(C23CC4CC(CC(C4)C2)C3)CC1	i	?	?	i	5.8µM	?
COC(=O)c1ccc(CNC(=O)COC(=O)c2ccc(N(C)C)cc2)cc1	i	i	i	-66.2	?	?
CCOc1ccc(C(C(=O)NC2CCCC2)N(C(=O)c2snc(C(N)=O)c2N)c2cccc(O)c2)cc1 (stereo not drawn)	12.6µM	?	i	i	?	?
COc1ccc(C(=O)/C=C/C(=O)N(CC(=O)NC2CCCCC2)Cc2ccccc2OC)c(O)c1	?	9.3µM	?	-97	?	?
CC(=O)CC(c1ccccc1)S(=O)(=O)c1ccc(C)cc1 (stereo not drawn)	i	?	i	i	i	i
Cc1ccc(SCC(=O)Nc2ccc(-c3nc4ccccc4[nH]3)cc2)cc1	?	12µM	i	i	?	?
Cc1ccc2ccc3cc(C(=O)N4CCN(c5ccccc5F)CC4)nc3c2[nH]1	nt	nt	nt	i	nt	i
CN1C(=O)C2=NC(C3CCCC3)=NC2N(C)C1=O (stereo not drawn)	nt	nt	nt	nt	i	nt
Cc1sc2ncnc(N3CCC(C(=O)N(C)CC(=O)Nc4ccc(Cl)c(C(F)(F)F)c4)CC3)c2c1C	8.9µM	9.3µM	?	?	?	7.1µM
CCCCN(C)C(=O)C1CCN(c2ccc(S(=O)(=O)N3CCOCC3)cc2[N+](=O)[O-])CC1	?	?	9.3µM	i	i	i
COc1ccccc1C(=O)NCCC(=O)Nc1ccc(S(=O)(=O)N2CCCC(C)C2)cc1 (stereo not drawn)	?	15µM	?	i	nt	nt
SMILES	HCV inh	Pf growth 48h	Pf growth 96h	HCMV antiviral	MARV entry inh	LASV entry inh
CCOc1cccc(C(=O)Nc2nnc(-c3ccco3)s2)c1	i	?	i	i	4µM	?
CC1=CC(C)(C)N(C(=O)CSc2nnc(C)s2)c2ccc(C)cc21	?	i	?	i	i	i
O=C(COC(=O)c1cc(S(=O)(=O)N2CCOCC2)cs1)c1ccccc1	i	i	9.28µM	i	i	i
COc1ccc(C2CC(=O)c3cnc(Nc4cc(C)cc(C)c4)nc3C2)cc1 (stereo not drawn)	i	?	?	i	i	0.46µM
OC1(c2ccc(Cl)c(C(F)(F)F)c2)CCN(CCCC(c2ccc(F)cc2)c2ccc(F)cc2)CC1	nt	nt	nt	-99	nt	nt
O=C1NC(=O)c2cc(NC(=O)c3cccc4ccccc34)ccc21	i	i	i	-85	nt	nt
COC(=O)c1nn(-c2nc(-c3cccc(OC)c3)cc(C(F)(F)F)n2)cc1[N+](=O)[O-]	i	i	?	i	i	i
c1ccc(-c2ccc(-c3nc(-c4ccccn4)no3)cc2)cc1	?	nt	?	-95	?	?
COc1cc([C@H]2[C@@H]3CCCC[C@]3(O)CCN2Cc2ccccc2F)ccc1O	i	?	12µM	i	?	?
Cc1nc(C)c(-c2csc(Nc3ccc(F)cc3)n2)s1	4.5µM	i	i	i	?	?
CC1(C(=O)Nc2ccc3c(c2)OCCO3)CN(S(C)(=O)=O)CC(=O)N1CCCN1CCOCC1 (stereo not drawn)	nt	nt	nt	i	nt	nt
COc1cc2ncc3c(-c4ccc(C)cc4)nn(-c4ccc(F)cc4F)c3c2cc1OC	nt	nt	nt	i	nt	i
CCN1C(=O)NC(c2ccco2)C(C(C)=O)=C1C (stereo not drawn)	nt	nt	nt	nt	i	nt
O=C(NCC(=O)N1CCN(C(c2ccccc2)c2ccccc2)CC1)c1ccccc1F	i	i	i	i	i	i
Cc1nnc(N2C(=O)c3oc4ccccc4c(=O)c3C2c2cccc(OCCC(C)C)c2)s1 (stereo not drawn)	nt	nt	nt	i	?	i
CCN(CC)S(=O)(=O)c1ccc(S(=O)(=O)N2CCCC(C(=O)NC3CC3)C2)cc1 (stereo not drawn)	i	i	?	-82.6	?	i
O=C(CCCCCn1c(=O)[nH]c2ccccc2c1=O)NCCCN1CCN(c2ccccc2F)CC1	13µM	nt	i	i	?	i
Cc1ccc(CS(=O)(=O)c2ncc(Cl)c(C(=O)Nc3nnc(C(C)C)s3)n2)cc1	?	i	?	-98	?	?
CC1CC2(CCCCC2)Nc2ccc3ccccc3c21 (stereo not drawn)	i	10.4µM	i	i	i	?
COc1ccccc1Nc1nc(NCC2CCCO2)c2ccccc2n1 (stereo not drawn)	10µM	?	1.04µM	?	?	?
COc1ccc(C(=O)NC(=S)NCc2ccco2)cc1OC	i	i	7.4µM	?	i	i
CCOC(=O)c1cc2c(=O)n3ccccc3nc2n(C(C)C)c1=NC(=O)c1cc2ccccc2o1	nt	nt	nt	i	i	i
COc1ccc(C(=O)NCCCn2ccnc2)cc1[N+](=O)[O-]	i	i	i	i	nt	nt
COc1ccc(-c2nc3scc(CCNS(=O)(=O)c4ccc5c(c4)OCCO5)n3n2)cc1OC	nt	nt	nt	i	nt	i
Brc1ccc(/C=N/Nc2ccc3ccccc3n2)cc1	i	i	?	i	i	?
COc1ccc(-c2cc(=O)c3c(O)cc(O)cc3o2)cc1	13µM	i	i	i	nt	nt
COc1cc2ccccc2cc1C(=O)Nc1ccc(C)cc1	?	?	i	i	nt	nt
Cc1cc(C2=CC(=O)C[C@H](c3ccc(F)cc3)C2)ccc1F	nt	nt	nt	-62	nt	nt
CCOc1ccccc1OCC(=O)OCC(=O)Nc1ncc(Cl)cc1Cl	i	i	i	-72	i	i
O=c1c(-c2cc3ccccc3[nH]2)nc2ccccc2n1C(CCc1ccccc1)c1nc2ccccc2[nH]1 (stereo not drawn)	nt	nt	nt	i	nt	nt

Screening results deposited in PubChem by National Center for Advancing Translational Sciences (NCATS).
